Experimental findings from the supplement of paper PMC10849652 are described below.

Targets with a hit are over-represented here; the source holds about 8,800 in all. About 0.5% of all pairs of compound and target were hits.

Chain of UniProt Q96DW6 (Q96DW6 whole entry, looked up): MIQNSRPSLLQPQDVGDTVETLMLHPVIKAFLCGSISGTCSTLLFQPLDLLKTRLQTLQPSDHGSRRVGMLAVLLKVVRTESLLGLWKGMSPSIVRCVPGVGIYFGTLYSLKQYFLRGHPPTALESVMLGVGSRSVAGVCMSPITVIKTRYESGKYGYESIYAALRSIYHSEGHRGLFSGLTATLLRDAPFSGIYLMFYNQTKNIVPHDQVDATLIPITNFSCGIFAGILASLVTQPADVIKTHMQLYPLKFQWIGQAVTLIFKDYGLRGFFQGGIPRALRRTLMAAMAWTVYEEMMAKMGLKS
Chain of UniProt Q13188 (Q13188 whole entry, looked up): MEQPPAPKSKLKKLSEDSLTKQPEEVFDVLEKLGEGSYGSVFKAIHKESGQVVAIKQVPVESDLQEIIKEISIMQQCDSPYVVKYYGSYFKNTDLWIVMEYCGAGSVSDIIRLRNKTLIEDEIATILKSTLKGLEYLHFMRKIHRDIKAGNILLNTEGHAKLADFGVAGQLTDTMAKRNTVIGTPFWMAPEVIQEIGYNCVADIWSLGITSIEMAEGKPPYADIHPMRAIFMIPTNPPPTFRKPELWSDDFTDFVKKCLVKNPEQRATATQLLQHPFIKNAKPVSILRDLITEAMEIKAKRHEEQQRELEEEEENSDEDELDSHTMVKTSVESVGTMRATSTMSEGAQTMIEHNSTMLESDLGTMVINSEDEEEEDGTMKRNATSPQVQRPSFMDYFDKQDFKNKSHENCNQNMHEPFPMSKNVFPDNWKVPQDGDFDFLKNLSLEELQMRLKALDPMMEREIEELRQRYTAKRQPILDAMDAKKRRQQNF
Chain of UniProt Q99961 (Q99961 whole entry, looked up): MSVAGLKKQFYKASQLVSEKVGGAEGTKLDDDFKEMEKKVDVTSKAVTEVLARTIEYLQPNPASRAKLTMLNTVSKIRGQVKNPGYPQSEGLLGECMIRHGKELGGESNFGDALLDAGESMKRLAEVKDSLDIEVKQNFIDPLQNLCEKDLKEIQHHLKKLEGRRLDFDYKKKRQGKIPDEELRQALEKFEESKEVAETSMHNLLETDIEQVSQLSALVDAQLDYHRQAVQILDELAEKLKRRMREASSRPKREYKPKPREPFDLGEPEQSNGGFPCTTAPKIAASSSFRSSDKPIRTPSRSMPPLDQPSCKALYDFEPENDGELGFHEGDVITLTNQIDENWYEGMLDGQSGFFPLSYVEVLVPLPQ
Chain of UniProt Q9NZ72 (Q9NZ72 whole entry, looked up): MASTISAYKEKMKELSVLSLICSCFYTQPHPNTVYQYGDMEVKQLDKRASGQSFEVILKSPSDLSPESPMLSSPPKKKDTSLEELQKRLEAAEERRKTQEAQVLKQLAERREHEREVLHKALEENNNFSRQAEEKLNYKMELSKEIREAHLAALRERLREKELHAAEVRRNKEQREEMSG
Chain of UniProt Q53T94 (Q53T94 whole entry, looked up): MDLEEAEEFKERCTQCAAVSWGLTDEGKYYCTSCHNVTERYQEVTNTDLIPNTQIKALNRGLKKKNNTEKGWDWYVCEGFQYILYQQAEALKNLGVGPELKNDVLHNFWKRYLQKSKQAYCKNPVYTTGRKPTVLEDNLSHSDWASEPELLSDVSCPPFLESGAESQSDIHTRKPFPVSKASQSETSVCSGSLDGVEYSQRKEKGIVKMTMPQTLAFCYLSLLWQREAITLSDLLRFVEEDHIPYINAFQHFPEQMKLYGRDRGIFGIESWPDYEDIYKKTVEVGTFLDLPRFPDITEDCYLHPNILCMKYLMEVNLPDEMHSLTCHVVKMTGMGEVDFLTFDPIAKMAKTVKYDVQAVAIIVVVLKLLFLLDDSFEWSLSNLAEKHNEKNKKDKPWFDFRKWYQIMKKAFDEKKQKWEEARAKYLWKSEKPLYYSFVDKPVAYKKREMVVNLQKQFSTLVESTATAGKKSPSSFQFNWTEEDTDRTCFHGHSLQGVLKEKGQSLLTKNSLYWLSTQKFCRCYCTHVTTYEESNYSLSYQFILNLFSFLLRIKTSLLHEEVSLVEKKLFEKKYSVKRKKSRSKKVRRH
Chain of UniProt B2RUZ4 (B2RUZ4 whole entry, looked up): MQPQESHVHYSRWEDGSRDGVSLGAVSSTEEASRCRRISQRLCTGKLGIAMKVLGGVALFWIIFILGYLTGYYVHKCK
Chain of UniProt O95149 (O95149 whole entry, looked up): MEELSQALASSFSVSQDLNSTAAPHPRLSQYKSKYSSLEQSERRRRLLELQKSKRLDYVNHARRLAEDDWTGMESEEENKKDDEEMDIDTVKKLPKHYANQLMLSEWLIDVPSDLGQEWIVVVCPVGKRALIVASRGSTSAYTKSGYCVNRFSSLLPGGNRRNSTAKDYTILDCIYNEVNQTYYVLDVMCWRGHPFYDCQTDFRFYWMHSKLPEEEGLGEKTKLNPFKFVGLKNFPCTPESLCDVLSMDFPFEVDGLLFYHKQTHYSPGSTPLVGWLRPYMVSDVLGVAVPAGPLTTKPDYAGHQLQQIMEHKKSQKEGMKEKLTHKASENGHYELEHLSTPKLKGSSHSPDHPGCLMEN
Chain of UniProt P62316 (P62316 whole entry, looked up): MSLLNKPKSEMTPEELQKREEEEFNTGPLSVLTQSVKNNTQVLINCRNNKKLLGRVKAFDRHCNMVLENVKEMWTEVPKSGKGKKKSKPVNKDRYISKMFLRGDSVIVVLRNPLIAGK
Chain of UniProt Q8NDV3 (Q8NDV3 whole entry, looked up): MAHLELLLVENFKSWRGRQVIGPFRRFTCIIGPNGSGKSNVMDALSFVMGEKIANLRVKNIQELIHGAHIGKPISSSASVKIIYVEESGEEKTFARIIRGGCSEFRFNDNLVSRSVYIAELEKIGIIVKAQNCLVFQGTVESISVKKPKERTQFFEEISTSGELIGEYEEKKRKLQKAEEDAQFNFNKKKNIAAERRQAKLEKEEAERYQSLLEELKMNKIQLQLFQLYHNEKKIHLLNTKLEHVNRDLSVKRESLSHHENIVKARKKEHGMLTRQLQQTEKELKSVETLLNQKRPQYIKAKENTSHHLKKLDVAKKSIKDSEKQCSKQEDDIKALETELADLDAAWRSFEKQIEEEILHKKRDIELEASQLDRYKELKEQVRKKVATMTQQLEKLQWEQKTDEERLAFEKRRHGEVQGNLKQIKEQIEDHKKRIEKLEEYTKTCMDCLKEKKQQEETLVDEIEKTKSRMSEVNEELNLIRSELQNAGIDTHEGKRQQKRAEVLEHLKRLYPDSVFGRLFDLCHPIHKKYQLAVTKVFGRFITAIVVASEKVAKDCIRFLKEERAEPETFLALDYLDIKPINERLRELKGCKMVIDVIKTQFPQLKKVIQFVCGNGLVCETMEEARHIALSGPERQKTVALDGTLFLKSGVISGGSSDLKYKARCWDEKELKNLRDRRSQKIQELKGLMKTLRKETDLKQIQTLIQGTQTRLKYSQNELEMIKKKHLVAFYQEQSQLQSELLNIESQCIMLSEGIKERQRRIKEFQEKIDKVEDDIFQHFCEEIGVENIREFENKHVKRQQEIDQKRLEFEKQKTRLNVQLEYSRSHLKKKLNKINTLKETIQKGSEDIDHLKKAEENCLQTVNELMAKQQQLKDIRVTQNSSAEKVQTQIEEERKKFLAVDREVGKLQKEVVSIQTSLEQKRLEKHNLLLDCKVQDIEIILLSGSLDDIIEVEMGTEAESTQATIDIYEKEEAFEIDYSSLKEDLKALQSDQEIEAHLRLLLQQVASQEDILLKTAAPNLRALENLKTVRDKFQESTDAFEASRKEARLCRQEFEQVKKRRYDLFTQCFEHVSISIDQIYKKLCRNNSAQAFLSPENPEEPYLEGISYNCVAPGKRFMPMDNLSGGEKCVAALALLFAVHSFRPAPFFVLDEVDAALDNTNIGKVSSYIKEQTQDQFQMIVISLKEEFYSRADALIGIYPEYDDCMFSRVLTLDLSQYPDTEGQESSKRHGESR
Chain of UniProt O60504 (O60504 whole entry, looked up): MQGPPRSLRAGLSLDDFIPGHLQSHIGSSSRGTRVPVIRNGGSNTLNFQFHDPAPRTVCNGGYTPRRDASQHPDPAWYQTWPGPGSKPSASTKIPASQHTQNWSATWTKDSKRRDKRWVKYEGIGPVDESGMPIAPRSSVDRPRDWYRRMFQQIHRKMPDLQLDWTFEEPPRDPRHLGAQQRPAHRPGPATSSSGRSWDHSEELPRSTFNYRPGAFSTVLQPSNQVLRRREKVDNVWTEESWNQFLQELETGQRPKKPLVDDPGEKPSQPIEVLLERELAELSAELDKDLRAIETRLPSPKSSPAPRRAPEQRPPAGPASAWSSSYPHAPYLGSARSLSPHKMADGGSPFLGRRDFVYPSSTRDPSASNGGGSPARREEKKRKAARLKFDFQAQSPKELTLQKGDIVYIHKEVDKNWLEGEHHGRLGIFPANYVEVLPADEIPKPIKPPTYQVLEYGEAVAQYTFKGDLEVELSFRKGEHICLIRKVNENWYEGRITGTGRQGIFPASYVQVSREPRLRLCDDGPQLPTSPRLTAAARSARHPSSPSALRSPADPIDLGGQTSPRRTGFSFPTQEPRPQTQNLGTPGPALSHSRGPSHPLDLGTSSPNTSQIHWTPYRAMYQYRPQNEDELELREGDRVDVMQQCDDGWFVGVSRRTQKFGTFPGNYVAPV
Chain of UniProt Q15527 (Q15527 whole entry, looked up): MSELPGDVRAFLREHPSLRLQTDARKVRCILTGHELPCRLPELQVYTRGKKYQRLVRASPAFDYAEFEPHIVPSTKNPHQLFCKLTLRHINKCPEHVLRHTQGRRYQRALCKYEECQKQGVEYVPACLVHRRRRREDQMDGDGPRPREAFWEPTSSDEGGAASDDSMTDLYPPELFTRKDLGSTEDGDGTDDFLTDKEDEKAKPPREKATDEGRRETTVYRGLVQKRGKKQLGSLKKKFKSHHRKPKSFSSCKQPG
Chain of UniProt O60225 (O60225 whole entry, looked up): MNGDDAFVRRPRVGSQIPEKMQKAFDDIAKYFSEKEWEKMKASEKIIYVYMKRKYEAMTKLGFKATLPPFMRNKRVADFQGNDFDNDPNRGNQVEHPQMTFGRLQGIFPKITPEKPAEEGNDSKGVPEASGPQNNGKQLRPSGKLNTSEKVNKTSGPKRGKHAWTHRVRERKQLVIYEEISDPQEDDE

Compound in this assay: CCn1c(C(=O)N(C2CC2)C2CC2)cc2c3c(ncn3C)c(Nc3cc(C)n(C)n3)nc21
The assay is described as follows: log2 fold change, soluble protein after heating vs DMSO (PISA); higher = thermal stabilisation; K562 lysate, 10 uM; active = over 0.2 and 3.5 SD of the protein, either way, in both replicates (recomputed). The method in brief: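 K562 pellets were dounce-homogenised in PBS pH 7.4 containing 1 mM MgCl2, and the crude extract, at 1 mg/mL protein, was exposed to 10 μM compound for 30 min. Aliquots were heated for 3 min across 48°C-58°C, pooled, brought to 0.5% NP-40 at 4°C and spun at 21,000xg for 90 min, with the supernatant taken as soluble protein. TMTpro 16plex LC-MS/MS with equalised channel sums quantified that protein. Values are log-two fold changes in thermal stability relative to solvent controls, taken from duplicates.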
Turning to SORBS3 (UniProt O60504), the log2 fold change is -0.05 (inactive).

Turning to SF3B6 (UniProt Q9Y3B4), the log2 fold change is -0.003 (inactive).

As for TAF1B (UniProt Q53T94), the log2 fold change is -0.039 (inactive).

For the target SH3GL1 (UniProt Q99961), the log2 fold change was 0.018 (inactive).

Take SLC25A38 (UniProt Q96DW6): the log2 fold change was 0.015 (inactive).

For SLC30A6 isoform 2 (UniProt Q6NXT4), the log2 fold change is -0.03 (inactive).

With SMYD3 (UniProt Q9H7B4), the log2 fold change was -0.02 (inactive).

Consider SIX5 (UniProt Q8N196), for which the log2 fold change was 0.084 (inactive).

Consider SSBP3 (UniProt Q9BWW4), for which the log2 fold change was 0.038 (inactive).

Turning to SNRPD2 (UniProt P62316), the log2 fold change was 0.018 (inactive).

On to SNUPN (UniProt O95149), for which the log2 fold change was 0.051 (inactive).

For the target SLC39A11 (UniProt Q8N1S5), the log2 fold change is 0.028 (inactive).

As to STN1 (UniProt Q9H668), the log2 fold change was -0.016 (inactive).

Consider SRSF9 (UniProt Q13242), for which the log2 fold change is 0.03 (inactive).

As to SMIM12 (UniProt Q96EX1), the log2 fold change was 0.08 (inactive).

Turning to SZT2 (UniProt Q5T011), the log2 fold change was 0.006 (inactive).

For the target STMN3 (UniProt Q9NZ72), the log2 fold change is -0.066 (inactive).

Consider SLC25A44 (UniProt Q96H78), for which the log2 fold change was 0.307 (inactive).

On to SYNE2 isoform 2 (UniProt Q8WXH0), for which the log2 fold change is -0.042 (inactive).

STK3 isoform 2 (UniProt Q13188): the log2 fold change is -0.012 (inactive).

Consider SPPL2A (UniProt Q8TCT8), for which the log2 fold change was -0.062 (inactive).

As for SURF2 (UniProt Q15527), the log2 fold change is 0.127 (inactive).

Turning to SPC25 (UniProt Q9HBM1), the log2 fold change is 0.012 (inactive).

As for SH3BP2 isoform 4 (UniProt P78314), the log2 fold change was 0.029 (inactive).

Regarding SMC1B isoform 3 (UniProt Q8NDV3), the log2 fold change is -0.071 (inactive).

As to TARBP1 (UniProt Q13395), the log2 fold change was -0.047 (inactive).

On to SSX5 isoform 2 (UniProt O60225), for which the log2 fold change is 0.031 (inactive).

SRRT (UniProt Q9BXP5): the log2 fold change is 0.042 (inactive).

SMIM1 (UniProt B2RUZ4): the log2 fold change was -0.096 (inactive).

Turning to SOX5 (UniProt P35711), the log2 fold change is 0.049 (inactive).

Regarding SYK (UniProt P43405), the log2 fold change was -0.123 (inactive).

With SUZ12 (UniProt Q15022), the log2 fold change was 0.012 (inactive).

Regarding SRGN (UniProt P10124), the log2 fold change is -0.005 (inactive).
